Source: article PMC5540273 (PLoS ONE, 2017)

Columns and labels:
Settings in all cases: concentration: 1 μM,replicates: in singlicate; n = 1
[1] = system: RIOK1
[2] = system: RIOK2
[3] = system: RIOK3
[4] = system: RIPK1
[5] = system: RIPK2
[6] = system: RIPK4
[7] = system: RIPK5
[8] = system: ROCK1
[9] = system: ROCK2
[10] = system: ROS1
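Note: KINOMEscan kinase panel screen.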

Structure (SMILES)	%Inh [1]	%Inh [2]	%Inh [3]	%Inh [4]	%Inh [5]	%Inh [6]	%Inh [7]	%Inh [8]	%Inh [9]	%Inh [10]
Cc1cc(C(=O)Nc2ccc(Oc3ccc4nc(NC(=O)C5CC5)cn4n3)cc2)nn1-c1ccccc1	17%	0%	41%	0%	24%	0%	0%	0%	0%	0%
CN(C)CCOc1ccc(-c2cc(-c3c[nH]nc3-c3ccccn3)ccn2)cc1 [GW835314]	0%	2%	8%	0%	78%	16%	14%	9%	18%	21%
NC(=O)c1cc(-c2ccccc2)cc2c(C3CCNCC3)c[nH]c12 [GSK301362]	79%	20%	64%	0%	7%	19%	0%	40%	19%	23%
Cl.Cl.Nc1nc(-c2ccc3c(N)n[nH]c3c2)cc(N2CCCC(NC(=O)c3ccccc3)C2)n1 (stereo not drawn) [GSK2286775]	96.5%	9%	99.3%	4%	8%	39%	5%	2%	30%	0%
C[C@@H](Oc1cc(-c2cnn(C3CCNCC3)c2)cnc1N)c1c(Cl)ccc(F)c1Cl	39%	0%	50%	6%	32%	34%	80%	5%	20%	
Cl.Cl.NC[C@H](CC1CCCCC1)NC(=O)c1cc(Br)c(-c2ccnc3[nH]ccc23)s1 [GSK1581427]	100%	66%	80%	0%	0%	20%	5%	100%	99.1%	17%
Cl.Cl.NC[C@H](Cc1ccc(C(F)(F)F)cc1)NC(=O)c1cc(Br)c(-c2ccnc3[nH]ccc23)s1 [GSK1487252]	35%	0%	12%	0%	0%	19%	0%	98.2%	99.5%	44%
C=CC(=O)Nc1cc2c(Nc3ccc(F)c(Cl)c3)ncnc2cc1OCCCN1CCOCC1 [GW781483]	54%	10%	46%	8%	53%	26%	4%	42%	0%	4%
Cl.Oc1cc(-c2nc(-c3ccccc3)[nH]c2-c2ccncc2)ccc1Cl [SB-386023]	0%	5%	0%	0%	78%	17%	21%	1%	6%	19%
CC(C)Nc1cc(-c2ccc3c(N)n[nH]c3c2)nc(N)n1 [GSK2221681]	94.1%	19%	66%	0%	0%	66%	0%	7%	41%	5%
CC(C)N1C(=O)Cc2cc(Nc3ncc(C(F)(F)F)c(NCc4cccc(S(C)(=O)=O)c4)n3)ccc21	46%	21%	88%	0%	4%	42%	43%	3%	0%	59%
CNC(=O)c1ccccc1Sc1ccc2c(/C=C/c3ccccn3)n[nH]c2c1	2%	0%	0%	12%	22%	0%	11%	5%	17%	45%
Cc1ccc(-n2nc(C(C)(C)C)cc2NC(=O)Nc2ccc(OCCN3CCOCC3)c3ccccc23)cc1 [GW839464]	54%	0%	8%	29%	0%	0%	0%	0%	0%	0%
O=C(NCCNc1ccnc(NCc2ccc(F)cc2)n1)c1cc2ccccc2s1 [GSK1379944]	28%	0%	17%	0%	73%	5%	0%	0%	0%	7%
COc1ccc(C[C@@H](CN)NC(=O)c2cc(Br)c(-c3ccnc4[nH]ccc34)s2)cc1.Cl.Cl [GSK1389063]	89%	49%	80%	0%	4%	36%	28%	100%	95.2%	59%
CCN(CC)CCCCNc1ncc2cc(-c3c(Cl)cccc3Cl)c(NC(=O)NC(C)(C)C)nc2n1	0%	6%	0%	17%	54%	0%	26%	0%	9%	43%
CCn1c(-c2nonc2N)nc2c(C#CC(C)(C)O)nc(OCCN)cc21.Cl.Cl [GSK902056]	0%	8%	0%	0%	0%	0%	4%	18%	0%	2%
Cc1occc1-c1nc(N)c(OC[C@@H](N)Cc2c[nH]c3ccccc23)cc1-c1cc2c(C)n[nH]c2cn1 [GSK1660450]	87%	16%	59%	0%	10%	4%	0%	93.7%	82%	4%
Cc1cc2cn[nH]c2cc1-c1cccc2c(N)c(C(N)=O)nnc12	100%	77%	73%	0%	4%	84%	74%	70%	68%	80%
Nc1nc(Nc2ccccc2)cc(-c2ccc3c(N)n[nH]c3c2)n1 [GSK2225749]	98.5%	54%	76%	0%	0%	44%	0%		45%	0%
CCN(CC)CCOc1ccc(Nc2ncc3cc(-c4c(Cl)cccc4Cl)c(=O)n(C)c3n2)cc1 [SB-601273]	35%	29%	92.3%	100%	99.7%	18%	44%	25%	50%	50%
Cc1ccc2c(-c3ccncc3)c(-c3ccc(F)cc3)nn2c1.Cl [GW461484]	0%	0%	19%	0%	55%	0%	0%	14%	5%	0%
C[C@H]1Oc2cc(cnc2N)-c2c(nn(C)c2C#N)CN(C)C(=O)c2ccc(F)cc21	0%	0%	0%	12%	0%	0%	89%	0%	0%	98.5%
CN(C)CC(O)COc1ccc(Nc2nccc(-c3cnn4nc(N5CCOCC5)ccc34)n2)cc1 (stereo not drawn) [GW767488]	96.6%	98.2%	98.2%	46%	0%	55%	65%	93.8%	97.9%	48%
Cc1n[nH]c2ccc(-c3cc(OC[C@@H](N)Cc4ccccc4)cnc3-c3ccoc3)cc12.O=C(O)C(F)(F)F.O=C(O)C(F)(F)F [GSK507358]	93%	0%	72%	0%	0%	0%	0%	31%	33%	0%
O=C(NCCCN1CCOC1=O)c1cnc(NCc2cc(Cl)ccc2Cl)nc1NC1CCCC1	0%	0%	6%	1%	0%	11%	0%	0%	0%	18%
C[C@@H]1CCN(C(=O)CC#N)C[C@@H]1N(C)c1ncnc2[nH]ccc12	0%	0%	37%	0%	0%	0%	0%		46%	6%
